# An excerpt weighted towards active compounds, which were near 2.4% of everything screened.
# PLCb3 inh = inhibitors of human phospholipase C beta3 | Q01970 | Purified PLC-beta3, fluorogenic substrate, fluorescence | inhibition, % at 12.2 µM | hit rate 0.18% among 370,000 | AID 720704; in the data active = inhibition above about 11%;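 also: 0% = median of compound wells on plate and 100% = full blocker control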
# PLC-gamma1 inh = inhibitors of human phospholipase C gamma1; P19174; purified PLC-gamma1, fluorogenic substrate, fluorescence; inhibition, % at 12.2 µM; hit rate 0.84% among 370,000; AID 720700; in the data active = inhibition above about 9.5%
# UHRF1 binding = UHRF1 methyl-DNA binding inhibition. UHRF1 binding to methylated oligo, TR-FRET. inhibition, % at 4.4 µM. hit rate 0.75% among 370,000. AID 687016; in the data active = inhibition above about 21%;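 also: UHRF1 SRA domain binding a hemimethylated CpG hairpin DNA probe; 0% = median of test compound wells and 100% = reference inhibitor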
# MBD2 DNA inh = blocks human MBD2 binding to methylated DNA | TR-FRET, MBD2 binding to methylated oligonucleotide | inhibition, % at 4.4 µM | hit rate 0.31% among 370,000 | AID 686964; in the data active = inhibition above about 13%
# LEDGF integ inh = blocks HIV-1 LEDGF/p75-dependent DNA integration; TR-FRET IN-LEDGF/p75 DNA integration, Eu/Cy5; hit rate 0.64% among 370,000; inhibition, % at 3.7 µM;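 active = inhibition above the screen-wide mean plus 3 SD, cut at about 13% in these data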;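 also: signal is the Cy5 over europium emission ratio at 671 and 618 nm; 0% = plate median of compound wells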
# The depositor's hits bear a star; i = inactive.
SMILES,PLCb3 inh,PLC-gamma1 inh,UHRF1 binding,MBD2 DNA inh,LEDGF integ inh
Cc1cccc(CC2CC(=O)N(CCc3ccc4c(c3)OCO4)C2=O)c1 (stereo not drawn),1,-1,40*,12,7
CCOC(=O)C1=NN(c2ccc(OC)cc2)C2C(=O)N(c3ccccc3OC)C(=O)C12 (stereo not drawn),-100,-72,-2,0,0
O=C1CCCN2N=C(SCC(=O)Nc3nc4ccccc4s3)SC2=N1,-3,10*,1,-3,8
O=C(OCC#CCSc1nnc(-c2cccc3ccccc23)o1)c1ccc(F)cc1F,-3,1,1,-6,2
CSc1ccccc1NC(=O)NCCCl,-3,-1,22*,2,-1
COc1cc(NC(=O)CNc2cccc(S(=O)(=O)N3CCCC3)c2)cc(OC)c1,-9,-1,-1,1,-3
CC(NC(=O)COC(=O)C12CC3CC(CC(O)(C3)C1)C2)c1ccccc1 (stereo not drawn),13*,13*,1,-3,-1
COC(=O)c1ccc2nc(-c3ccc(OC)c(OC)c3)c(Cc3ccc(OC)cc3C)n2c1,-128,-96,21*,12,-3
c1ccc2c(C(c3nnnn3-c3ccc4c(c3)OCCO4)N3CCOCC3)ccnc2c1 (stereo not drawn),1,0,22*,6,1
CN(c1cccc(NC(=O)c2ccc(C(C)(C)C)cc2)c1)S(C)(=O)=O,-7,-1,23*,3,2
CC[C@@H](C)CN1C(=O)N[C@@H](CCc2ccccc2)C(C(C)=O)=C1C,2,2,0,1,-3
Cc1noc(C)c1S(=O)(=O)NCc1ccc2c(c1)OCO2,5,8,3,-4,6
CCC(CO)Nc1cccc2c1S(=O)(=O)N(Cc1cn(Cc3ccc(F)cc3)nn1)Cc1ccccc1O2 (stereo not drawn),1,1,12,6,-3
CCOC(=O)[C@H]1[C@H]2COc3ccccc3[C@@H]2N2C(=O)c3cc(F)c(F)cc3NC(=O)[C@@]12C,5,4,0,1,-2
C[C@@H]1CN([C@@H](C)CO)C(=O)CCCn2nncc2CO[C@H]1CN(C)C(=O)Nc1cccc2ccccc12,-46,-32,24*,8,3
COc1cc(C(=O)c2ccccc2)c(OC)cc1C(=O)Nc1ccc(O)cc1,8,6,27*,10,11
O=C(Nc1cccc(NC(=O)c2ccccc2Cl)c1)c1ccc(F)cc1,-3,0,27*,0,-1
C/C(=N\Nc1ccc(C(=O)O)cc1)c1ccc(Br)cc1,-8,3,22*,8,0
Cc1nonc1C(=O)N/N=C/c1ccc(O)c(O)c1,8,3,1,-2,-6
O=C(COC(=O)/C=C/c1cccc(C(F)(F)F)c1)NCc1ccco1,-7,-5,2,6,28*
Cc1cccc(C(C)C)c1-n1nnnc1-c1ccccc1,0,-1,-1,1,0
Cc1ccc(Cn2cc(CN3[C@H](C)COc4cc(Br)ccc4S3(=O)=O)nn2)cc1,2,2,-5,-1,4
COc1ccccc1C(=O)COC(=O)c1ccccc1O,0,-2,-4,4,-3
O=C(Nc1ccc(Cl)c(Cl)c1)C1CCCN(c2nnc(-n3cccc3)s2)C1 (stereo not drawn),2,4,1,-6,5
COc1cc(C=Nc2cccc(C)c2)c(O)c([N+](=O)[O-])c1,0,-3,-7,-12,0
SMILES,PLCb3 inh,PLC-gamma1 inh,UHRF1 binding,MBD2 DNA inh,LEDGF integ inh
COc1cc(NC(=O)CSc2nnnn2Cc2ccc3c(c2)OCO3)cc(OC)c1,-3,5,24*,13,4
CN(C)c1cccc(N(C)C)c1CNC(=O)NC(=O)c1c(F)cccc1F,-6,-1,28*,1,-1
CC(C)CCN(C)C1CCN(C(=O)Nc2ccc3c(c2)OCO3)CC1,1,-2,1,0,-1
O=C(COc1ccccc1F)NCc1nc2ccccc2[nH]1,-4,-2,22*,11,2
N#Cc1c(N)sc(=S)c2c1CCCCC2,-59,-38,21*,10,19*
CCOC(=O)N1C(=O)C[C@](Sc2ccc(OC)cc2)(C(=O)N2CCOCC2)[C@H]1c1ccc(OC)cc1,1,0,-3,-6,-2
COC(=O)C[C@@H]1CC[C@@H]2[C@H](COc3ccc(NC(=O)Nc4c(C)noc4C)cc3C(=O)N2C)O1,-1,-1,1,3,-2
CCC(C)NC(=O)c1ccccc1NC(=O)Nc1ccccc1 (stereo not drawn),-3,-4,27*,2,-1
COc1ccc(N2C(=O)N3[C@H](c4ccc(Cl)cc4)[C@@H]4C(=O)N(C5CCCCC5)C(=O)[C@@H]4[C@]3(C)C2=O)cc1,0,2,22*,7,1
C[C@H](O)[C@@H]1CN2CCc3ccc(N4CCOCC4)cc3[C@@H]2C[C@@H]1N(C)CC1CCCCC1,-13,-11,-4,-2,-1
Cc1ccc(NC(=O)[C@H]2CC(=O)O[C@@H]2c2ccccc2)cc1C,-5,5,4,7,-7
Cc1ncc(C[n+]2csc(CCOC(=O)C34CC5CC(CC(C5)C3)C4)c2C)c(N)n1,-4,0,0,4,-2
CCN(CCn1cccn1)C(=O)c1cc(COc2cc(C)ccc2C)on1,-9,-3,31*,-1,1
Cc1ccc(N2NC(=O)/C(=C/c3ccc(-c4ccc(Cl)c(C(=O)O)c4)o3)C2=O)cc1C,-6,-2,4,-2,-2
CCCCCCCCN1C(=O)[C@@H](CC(=O)NCCCOCCCC)C[C@@]2(C(=O)OC)C1=C[C@H](C(C)C)O[C@@H]2C1CC1,3,-1,-2,1,-3
CCCCN(C)c1c2c(nc3ncnn13)CCCC2,3,0,2,-3,2
Cc1nc2cc(C(=O)N3c4ccccc4CC3C)ccc2s1 (stereo not drawn),-1,0,22*,6,-1
O=C(O)c1cccnc1SCc1ccc([N+](=O)[O-])cc1,-4,2,0,-5,-4
COc1ccc(-c2cc(-c3nnc(SCC(=O)Nc4ccccc4-c4ccccc4)n3N)[nH]n2)cc1,-2,-3,0,-1,-1
C=CCn1c(SCC(=O)Nc2ccccc2C)nnc1-c1ccncc1,-1,-2,2,3,-2
O=C(Nc1ccc2c(c1)OCO2)O[C@@H]1CC[C@@]23CCCN2C(=O)CCC[C@H]3C1,-1,-1,1,-10,1
CC(=O)O[C@@H]1CCC[C@@]2(C(=O)Nc3ccccc32)[C@H]1NC(=O)C(C)C,3,-2,0,-3,-2
CC(C)(C)c1ccc(-c2noc(-c3ccc4c(c3)CCO4)n2)cc1,-1,5,25*,0,0

# High-throughput results as filed in PubChem.
